Reference: PubChem BioAssay
Calls of active or inactive are those of the source. Unless noted, the rule behind the calls is not given here.

Experiments:
[1] = test system: Wnt5a (protein binding on small-molecule microarray); experiment: Wnt5a binders on small-molecule microarray, primary screen, biophysical, 635/667 nm fluorescence (AID 1142); conditions: 635 nm fluorescence, higher = more signal;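 note: fluorescence read at 667 nm with signal to noise per printed feature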
[2] = cell viability in Huh7 cells, primary screen, cytotoxicity control for HCV replication inhibitor project, CellTiter-Glo luminescence, basal, 48 h (AID 1143); conditions: Huh7 HCV replicon, higher = more signal, called active from +8 up or from −8 down;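 note: Huh7 hepatoma cells carrying a hepatitis C replication reporter with no stimulus; test concentration not given here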
[3] = P. aeruginosa biofilm formation inhibitors, primary screen, PAO1 strain, BacTiter-Glo luminescence, LB-PBS (AID 1144); conditions: 12 h, higher = more signal
[4] = CREB reporter modulators without forskolin, primary screen, cell-based, PC12, CRE-LacZ reporter, unstimulated (AID 1145); conditions: no forskolin, luminescence, 4.5 h, higher = more signal, called active from +8 up or from −8 down
[5] = CREB reporter modulators under forskolin, primary screen, cell-based, PC12, CRE-LacZ reporter, forskolin-stimulated (AID 1146); conditions: luminescence, 4.5 h, higher = more signal, called active from +8 up or from −8 down;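 note: PC12 cells with 6xCRE LacZ reporter stimulated by forskolin 10 µM; beta-galactosidase reporter signal reflecting CREB driven transcription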
[6] = target: Streptavidin (Streptomyces avidinii) (UniProt P22629); experiment: streptavidin binders on small-molecule microarray, primary screen, artefact control for SMM compound annotation, biophysical, 635/667 nm fluorescence (AID 1147); conditions: streptavidin binding, higher = more signal;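 note: signal reflects streptavidin binding to arrayed compounds as a control protein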
[7] = small-molecule binders of probe aInhba, primary screen, biochemical, small-molecule microarray, 635/667 nm fluorescence (AID 1148); conditions: higher = more signal;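 note: score merges 667nm spot fluorescence with signal-to-noise for antibody binding to printed compounds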
Torsin-1A (Homo sapiens) [8] = target: Torsin-1A (Homo sapiens) (UniProt O14656); experiment: torsin A binders from cell lysate, primary screen, small-molecule microarray, wild-type, 635/667 nm (AID 1149); conditions: COS7 hTOR1A-WT lysate, 635 nm fluorescence, higher = more signal
Torsin-1A (Homo sapiens) [9] = target: Torsin-1A (Homo sapiens) (UniProt O14656); experiment: small-molecule binders of mutant TOR1A in lysate, primary screen, cell lysate, small-molecule microarray, COS7 lysate, 635/667 nm fluorescence (AID 1150); conditions: COS7 hTOR1A mutant lysate, 635 nm fluorescence, higher = more signal;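 note: score pools 667 nm emission and signal to noise measuring lysate protein binding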
[10] = test system: Sonic hedgehog protein (Shh); experiment: small-molecule binders of Shh protein, primary screen, biochemical, small-molecule microarray, 635/667 nm fluorescence (AID 1151); conditions: small-molecule microarray binding, 635 nm fluorescence; higher = more signal;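 note: Shh protein binding to compounds spotted on small-molecule microarray slides; score combines spot fluorescence intensity with signal-to-noise across triplicate slides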
[11] = E. coli DRC41 culture turbidity changes, primary screen, E. coli filamentation inducer project, strain DRC41, OD650, 48 h (AID 1152);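 note: E. coli MC1000 strain DRC41 lacking acrAB efflux pump and sulA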; conditions: E. coli DRC41 (acrAB sulA), higher = more signal, called active from +8 up or from −8 down
[12] = small-molecule binders of probe aLefty1, primary screen, biochemical, small-molecule microarray, 635/667 nm fluorescence (AID 1153); conditions: higher = more signal;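 note: score merges spot fluorescence with signal-to-noise ratio from the scanned slide images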
[13] = PSAC antagonists in infected red cells, primary screen, cell-based, P. falciparum Indochina, OD700, 1 h (AID 1154); conditions: P. falciparum Indochina infected RBC osmotic lysis, higher = more signal, called active from +8 up or from −8 down
[14] = PSAC antagonists in infected red cells, primary screen, cell-based, P. falciparum Indochina, OD700, 2 h (AID 1155);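 note: lysis reports solute entry through the parasite surface anion channel PSAC; channel blockers reduce lysis of infected cells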; conditions: P. falciparum Indochina infected erythrocytes, osmotic lysis OD700; higher = more signal, called active from +8 up or from −8 down
[15] = osmotic lysis modulators in infected erythrocytes, primary screen, PSAC antagonist project, cell-based, P. falciparum Indochina, OD700, 3 h (AID 1156); conditions: higher = more signal, called active from +8 up or from −8 down
[16] = PSAC antagonists in infected red cells, primary screen, cell-based, P. falciparum Indochina, OD700, 18 h (AID 1157); conditions: P. falciparum Indochina infected erythrocytes, osmotic lysis OD700, 18 h; higher = more signal, called active from +8 up or from −8 down
[17] = modulators of S6 phosphorylation in cells, primary screen, cell-based, A549, cytoblot, luminescence, serum-stimulated (AID 1158); conditions: A549 phospho-S6 cytoblot, 5 h, higher = more signal;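 note: serum-stimulated A549 lung adenocarcinoma cells; signal is phosphorylated S6 detected by cytoblot immunostaining with HRP secondary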
[18] = target: NADPH oxidase 2 (Homo sapiens) (UniProt P04839); experiment: NOX2-dependent H2O2 signal modulators, primary screen, NOX inhibitor project, cell-based, HEK293-NOX2, PMA-stimulated, Amplex Red fluorescence (AID 1159); conditions: 45 min, higher = more signal, called active from +8 up or from −8 down; note: test concentration not given here
[19] = target: NADPH oxidase 4 (Homo sapiens) (UniProt Q9NPH5); experiment: NOX4-dependent H2O2 signal modulators, primary screen, NOX inhibitor project, cell-based, HEK293-NOX4, tetracycline-induced, Amplex Red fluorescence (AID 1160); conditions: 45 min, higher = more signal, called active from +8 up or from −8 down
[20] = target: NADPH oxidase 5 (Homo sapiens) (UniProt Q96PH1); experiment: NOX5-dependent H2O2 signal modulators, primary screen, NOX inhibitor project, cell-based, HEK293-NOX5, Amplex Red fluorescence (AID 1161); conditions: HEK293-NOX5, ionomycin, 45 min, higher = more signal
Chain of NADPH oxidase 5 (Homo sapiens) (Q96PH1 whole entry, looked up): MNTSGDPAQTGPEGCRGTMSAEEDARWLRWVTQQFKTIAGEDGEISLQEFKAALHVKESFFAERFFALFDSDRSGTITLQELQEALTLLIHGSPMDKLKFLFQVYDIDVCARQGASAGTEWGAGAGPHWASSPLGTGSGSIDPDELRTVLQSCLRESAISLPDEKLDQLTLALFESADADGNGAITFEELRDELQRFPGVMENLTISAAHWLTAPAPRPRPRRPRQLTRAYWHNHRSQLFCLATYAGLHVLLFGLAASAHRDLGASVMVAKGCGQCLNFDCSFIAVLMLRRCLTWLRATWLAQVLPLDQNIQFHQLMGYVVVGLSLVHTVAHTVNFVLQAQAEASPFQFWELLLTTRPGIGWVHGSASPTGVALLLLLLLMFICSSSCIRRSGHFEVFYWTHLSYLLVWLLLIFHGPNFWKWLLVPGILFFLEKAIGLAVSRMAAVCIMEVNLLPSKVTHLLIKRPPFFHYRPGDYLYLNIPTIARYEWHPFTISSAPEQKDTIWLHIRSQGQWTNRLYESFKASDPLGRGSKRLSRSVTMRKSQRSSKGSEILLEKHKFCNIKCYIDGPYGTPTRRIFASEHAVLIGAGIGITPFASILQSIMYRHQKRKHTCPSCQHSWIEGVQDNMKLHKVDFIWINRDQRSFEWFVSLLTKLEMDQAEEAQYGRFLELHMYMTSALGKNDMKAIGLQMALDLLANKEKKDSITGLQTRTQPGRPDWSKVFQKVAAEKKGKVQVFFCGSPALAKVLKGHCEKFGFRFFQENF

Chain of NADPH oxidase 2 (Homo sapiens) (P04839 whole entry, looked up): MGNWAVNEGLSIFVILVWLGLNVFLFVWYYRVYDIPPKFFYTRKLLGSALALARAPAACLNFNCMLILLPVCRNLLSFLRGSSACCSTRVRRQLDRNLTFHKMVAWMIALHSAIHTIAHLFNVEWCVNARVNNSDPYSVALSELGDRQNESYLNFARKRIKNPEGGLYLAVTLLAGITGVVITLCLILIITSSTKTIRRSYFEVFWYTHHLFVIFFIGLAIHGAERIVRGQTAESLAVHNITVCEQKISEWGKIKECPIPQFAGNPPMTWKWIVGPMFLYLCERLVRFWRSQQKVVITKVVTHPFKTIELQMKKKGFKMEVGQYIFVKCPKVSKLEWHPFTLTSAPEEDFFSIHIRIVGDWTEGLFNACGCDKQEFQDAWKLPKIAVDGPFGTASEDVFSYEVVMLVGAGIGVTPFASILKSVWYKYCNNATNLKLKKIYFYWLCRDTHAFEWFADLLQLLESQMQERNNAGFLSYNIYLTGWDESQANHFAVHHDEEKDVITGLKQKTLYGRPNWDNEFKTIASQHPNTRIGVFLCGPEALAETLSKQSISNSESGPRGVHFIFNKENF
Chain of Torsin-1A (Homo sapiens) (O14656 whole entry, looked up): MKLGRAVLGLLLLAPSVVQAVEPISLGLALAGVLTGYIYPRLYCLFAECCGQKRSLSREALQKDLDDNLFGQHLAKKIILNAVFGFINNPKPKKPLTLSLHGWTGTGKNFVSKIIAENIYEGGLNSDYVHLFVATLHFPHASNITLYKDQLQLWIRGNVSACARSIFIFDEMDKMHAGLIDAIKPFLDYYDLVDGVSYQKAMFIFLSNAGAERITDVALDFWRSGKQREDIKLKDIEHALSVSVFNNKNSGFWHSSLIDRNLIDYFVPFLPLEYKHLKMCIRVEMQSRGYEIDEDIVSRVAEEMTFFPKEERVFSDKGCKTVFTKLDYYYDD
Chain of Streptavidin (Streptomyces avidinii) (P22629 whole entry, looked up): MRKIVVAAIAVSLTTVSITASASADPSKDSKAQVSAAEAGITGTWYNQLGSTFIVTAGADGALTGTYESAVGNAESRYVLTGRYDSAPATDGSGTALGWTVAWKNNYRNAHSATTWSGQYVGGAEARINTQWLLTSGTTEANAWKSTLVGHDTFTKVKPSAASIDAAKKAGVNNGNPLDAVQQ
Chain of NADPH oxidase 4 (Homo sapiens) (Q9NPH5 whole entry, looked up): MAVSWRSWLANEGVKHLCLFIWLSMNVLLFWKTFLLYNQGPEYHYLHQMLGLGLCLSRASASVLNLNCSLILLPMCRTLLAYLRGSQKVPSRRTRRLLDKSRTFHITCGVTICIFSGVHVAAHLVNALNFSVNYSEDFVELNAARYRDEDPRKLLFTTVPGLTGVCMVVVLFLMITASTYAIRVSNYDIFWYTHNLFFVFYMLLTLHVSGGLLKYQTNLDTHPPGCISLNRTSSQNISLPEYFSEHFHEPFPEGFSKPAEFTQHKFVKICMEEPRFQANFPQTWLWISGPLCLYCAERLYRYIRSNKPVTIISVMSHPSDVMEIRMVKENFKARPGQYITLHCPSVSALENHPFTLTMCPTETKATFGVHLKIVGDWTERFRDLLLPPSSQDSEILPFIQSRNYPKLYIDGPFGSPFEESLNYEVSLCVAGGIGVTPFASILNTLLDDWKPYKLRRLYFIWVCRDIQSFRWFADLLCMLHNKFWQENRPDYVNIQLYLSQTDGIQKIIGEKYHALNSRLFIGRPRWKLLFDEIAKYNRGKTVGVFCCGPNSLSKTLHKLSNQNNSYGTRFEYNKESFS

SMILES	composite z-score [1]	z-score [2]	z-score [3]	z-score [4]	z-score [5]	composite z-score [6]	composite z-score [7]	composite z-score (Torsin-1A (Homo sapiens) [8])	composite z-score (Torsin-1A (Homo sapiens) [9])	composite z-score [10]	z-score [11]	composite z-score [12]	z-score [13]	z-score [14]	z-score [15]	z-score [16]	z-score [17]	z-score [18]	z-score [19]	z-score [20]
COC(=O)CC=C[C@@H](C)[C@@H](C=NO[C@H](C)c1cn([C@H](CO)Cc2ccccc2)nn1)OC	0.247	-0.742 (inactive)	0.226 (inactive)	0.359 (inactive)	0.303 (inactive)	0.21	-0.128	1.09	1.78	1.08	-0.36 (inactive)	-0.104	0.727 (inactive)	0.0995 (inactive)	-0.721 (inactive)	0.0239 (inactive)	-0.505	0.824 (inactive)	0.541 (inactive)	0.299
CC(C)=CCCC(C)=CCON=C1C[C@@H](O)[C@@H](O)[C@@H]2[C@@H]3C(=O)N(c4cccc(Oc5ccccc5)c4)C(=O)[C@@H]3CC[C@@H]12	-0.102	-4.07 (inactive)	-0.375 (inactive)	2.51 (inactive)	0.557 (inactive)	0.217	-0.128	-0.38	0.0864	0.402	-1.15 (inactive)	-0.0501	3.39 (inactive)	-0.298 (inactive)	1.24 (inactive)	-2 (inactive)	0.313	-1.33 (inactive)	-0.237 (inactive)	-3.35
CCOC(=O)[C@H](CC(C)C)NC(=O)CCC1CC(OC(=O)NCCc2ccc(F)cc2)CC2(CCCC(COC(=O)NCCOc3ccccc3)O2)O1 (stereo not given in full)	0.32	-1.81 (inactive)	-0.446 (inactive)	0.469 (inactive)	0.127 (inactive)	0.939	0.336	0.0137	0.15	1.01	-0.221 (inactive)	-0.263	4.92 (inactive)	0.394 (inactive)	0.881 (inactive)	0.323 (inactive)	0.45	1.82 (inactive)	0.31 (inactive)	1.33
CO[C@H]1COC(=O)[C@H](C)NC(=O)[C@@H](C)COC(=O)[C@H]2CCCN2C(=O)CC=C[C@H]1C	0.139	0.191 (inactive)	-0.312 (inactive)	-0.906 (inactive)	-0.432 (inactive)	-0.323	-0.121	-0.0249	0.182	1.4	-0.0911 (inactive)	-0.194	0.551 (inactive)	0.453 (inactive)	0.603 (inactive)	0.293 (inactive)	0.203	-0.752 (inactive)	0.0917 (inactive)	0.363
COC(=O)CC=C[C@@H](C)[C@@H](C=NOC[C@@H](O)[C@H]1O[C@@H]2OC(C)(C)O[C@@H]2[C@H]1O)NS(=O)(=O)c1ccc(C)cc1	0.242	0.0198 (inactive)	0.603 (inactive)	-0.245 (inactive)	0.285 (inactive)	-0.0169	0.163	0.92	0.387	0.288	0.463 (inactive)	0.165	-0.0598 (inactive)	0.0216 (inactive)	-0.268 (inactive)	0.0967 (inactive)	-0.979	0.214 (inactive)	0.171 (inactive)	0.829
CC(C)CON=C1C[C@@H](O)[C@@H](O)[C@@H]2[C@@H]3C(=O)N(C[C@@H]4CCCO4)C(=O)[C@@H]3CC[C@@H]12	0.0867	1.13 (inactive)	-0.184 (inactive)	-0.0246 (inactive)	0.436 (inactive)	-0.265	-0.0987	-0.25	0.0844	-0.321	0.93 (inactive)	-0.0501	-0.441 (inactive)	-0.379 (inactive)	-0.611 (inactive)	-0.21 (inactive)	0.324	0.957 (inactive)	0.816 (inactive)	-0.0365
CCOC(=O)[C@H](CC(C)C)NC(=O)CCC1CC(OC(=O)NCc2ccc3c(c2)OCO3)CC2(CCCC(COC(=O)NCc3cccc(C(F)(F)F)c3)O2)O1 (stereo not given in full)	-0.194	-0.183 (inactive)	-0.67 (inactive)	0.11 (inactive)	0.814 (inactive)	-0.113	0.0184	0.175	-0.272	0.387	-0.457 (inactive)	0.125	1.73 (inactive)	0.182 (inactive)	0.286 (inactive)	0.297 (inactive)	0.427	1.46 (inactive)	0.179 (inactive)	1.2
CC(=O)OC[C@H]1O[C@H](CCON=C2[C@H]3CCn4c(=O)n(-c5ccccc5)c(=O)n4[C@H]3[C@H](O)[C@@H]3O[C@H]23)C=C[C@@H]1OC(C)=O	0.282	-1.89 (inactive)	2.23 (inactive)	-0.152 (inactive)	-0.0763 (inactive)	-0.0465	-0.0791	-0.299	0.0319	0.789	0.0711 (inactive)	0.637	0.553 (inactive)	0.0612 (inactive)	-0.192 (inactive)	0.269 (inactive)	-0.84	-0.564 (inactive)	0.0641 (inactive)	-0.0303
CCCNC(=O)OC[C@H]1O[C@H](CCON=C(C)CCN2CCCc3nc(C)c(C)cc32)C=C[C@@H]1Oc1ccc(OC)cc1	0.146	-2.37 (inactive)	-0.489 (inactive)	2.72 (inactive)	0.367 (inactive)	0.668	0.0028	0.182	-0.0347	0.368	0.794 (inactive)	-0.0061	5.53 (inactive)	0.722 (inactive)	0.99 (inactive)	0.318 (inactive)	-0.546	-0.995 (inactive)	0.166 (inactive)	-1.14
